The record followed here is PubChem BioAssay.

Experiment [1] concerns the target Cell division control protein 42 homolog (Homo sapiens) (UniProt P60953). Briefly: activated mutant Cdc42 GTP-binding inhibitors, dose response, biochemical, multiplex bead flow cytometry, Bodipy-FL-GTP (AID 1333;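 active = fitted half-maximal concentration within the tested dose range, moderate curve steepness, a statistically real signal drop, and little compound fluorescence or tag-binding interference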). Background: A flow cytometer gives signals particle by particle.
Experiment [2] shares this target. Briefly: wildtype Cdc42 GTP-binding inhibitors, dose response, biochemical, multiplex bead flow cytometry, Bodipy-FL-GTP (AID 1334;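 active = fitted half-maximal concentration within the tested range, moderate curve steepness, significant signal drop, and little compound fluorescence or bead-linkage interference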). Conditions: bead-based flow cytometry, Bodipy-FL-GTP binding to GST-Cdc42; at 100 µM (top of the series) unless noted.
The target of experiment [3] is GTPase HRas (Homo sapiens) (UniProt P01112). Put plainly: inhibitors of GTP binding to wildtype Ras, dose response, biochemical, multiplex bead flow cytometry (AID 1335). Particulars: bead-based flow cytometry, Bodipy-GTP binding to GST-Ras; at 100 µM (top of the series) unless noted.
In experiment [4] the test system is Ras-related protein Rab-7a (dog), GTP binding. Put plainly: Rab7 GTP binding inhibitors, potency, dose response, biochemical, wildtype, multiplex bead flow cytometry (AID 1336; call rule not given here).
Experiment [5] deals with Ras-related C3 botulinum toxin substrate 1 (Homo sapiens) (UniProt P63000). Briefly: wildtype Rac1 GTP binding inhibitors, dose response, biochemical, multiplex bead flow cytometry (AID 1340;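 active = dose curve with midpoint inside tested range, moderate steepness, plateau gap beyond fit error, low compound glow and bead-link interference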). Particulars: GST-Rac1 beads, Bodipy-FL-GTP binding; at 100 µM (top of the series) unless noted.
The target in experiment [6] is GTPase HRas (Homo sapiens) (UniProt P01112). Put plainly: activated Ras mutant GTP binding inhibitors, dose response, biochemical, multiplex bead flow cytometry (AID 1341;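 active = dose-response curve with midpoint inside the tested range, moderate steepness, significant amplitude and little compound fluorescence or bead-attachment interference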;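 note: GST-tagged constitutively activated Ras mutant immobilized on beads and multiplexed with other GTPases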).

For part of these data: Results with a measured potency or affinity are listed apart. Active and inactive are the calls of the source.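 Rule for the calls, unless noted: active = fitted half-maximal concentration within 10 nM to 100 µM, steepness 0.5 to 2, significant signal drop, low assay interference; inactive = the rest.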

GTPase HRas (Homo sapiens), sequence (P01112 whole entry, looked up): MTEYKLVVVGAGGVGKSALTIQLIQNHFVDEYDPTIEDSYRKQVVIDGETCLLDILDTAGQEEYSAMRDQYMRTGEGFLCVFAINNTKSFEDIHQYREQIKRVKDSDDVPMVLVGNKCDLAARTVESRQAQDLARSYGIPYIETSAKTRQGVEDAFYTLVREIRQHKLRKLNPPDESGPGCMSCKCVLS
Cell division control protein 42 homolog (Homo sapiens), sequence (P60953 whole entry, looked up): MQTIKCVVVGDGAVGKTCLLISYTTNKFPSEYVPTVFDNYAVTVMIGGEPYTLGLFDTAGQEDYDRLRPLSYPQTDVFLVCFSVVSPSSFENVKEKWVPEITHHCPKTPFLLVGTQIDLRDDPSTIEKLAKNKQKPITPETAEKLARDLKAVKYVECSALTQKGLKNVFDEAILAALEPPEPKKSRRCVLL

Regarding `COC(=O)CSc1nc2cc(Cl)ccc2c(=O)n1C1CCCC1`, the call in experiment [1], in experiment [4] and in experiment [6] was inactive. Further, in experiment [2], the fluorescence, percent of control (lower = inhibition) stood at 98%. This molecule yielded a GTP binding, percent of control in experiment [3] of 180%. In addition, in experiment [5], the GTP binding signal, raw median fluorescence (lower = inhibition) (MCF (arbitrary fluorescence units)) stood at 186.
As for `COc1ccc(OC)c(S(=O)(=O)Nc2ccc(O)c(Sc3ncn[nH]3)c2)c1`, the molecule was classed as inactive in experiment [1], in experiment [4] and in experiment [6]. The fluorescence, percent of control (lower = inhibition) in experiment [2] worked out at 48.6%. Moreover, the GTP binding, percent of control in experiment [3] is 65.1%. In addition, the GTP binding signal, raw median fluorescence (lower = inhibition) (MCF (arbitrary fluorescence units)) in experiment [5] is 189.
Turning to `Cc1ccc(-n2c(SCc3cc(=O)n4ccsc4n3)nnc2-c2cccnc2)c(C)c1`, the result in experiment [1], in experiment [4] and in experiment [6] was inactive. Also, the fluorescence, percent of control (lower = inhibition) in experiment [2] is 79.6%. The same molecule had a GTP binding, percent of control in experiment [3] of 157%. Moreover, the GTP binding signal, raw median fluorescence (lower = inhibition) (MCF (arbitrary fluorescence units)) in experiment [5] is 178.
Turning to `CC(=O)Nc1ccc(/C=N/NC(=O)CCN2CCN(c3ccccc3)CC2)cc1`, the molecule was classed as inactive in experiment [1], in experiment [4] and in experiment [6]. Further, the fluorescence, percent of control (lower = inhibition) in experiment [2] came to 33.8%. For the same molecule, the GTP binding, percent of control in experiment [3] was 74.7%. Besides, the GTP binding signal, raw median fluorescence (lower = inhibition) (MCF (arbitrary fluorescence units)) in experiment [5] was 140.
In the case of `COc1cc2c(cc1OC)-c1cc(NCc3ccccn3)nc(=O)n1CC2`, the call in experiment [1], in experiment [4] and in experiment [6] was inactive. For the same molecule, in experiment [2], the fluorescence, percent of control (lower = inhibition) was 30.7%. In experiment [3], this molecule registered a GTP binding, percent of control of 68.3%. The molecule also returned a GTP binding signal, raw median fluorescence (lower = inhibition) (MCF (arbitrary fluorescence units)) in experiment [5] of 182.
`O=C(O)c1ccc(COc2cccc(Cl)c2)o1`: the call in experiment [1], in experiment [4] and in experiment [6] was inactive. The fluorescence, percent of control (lower = inhibition) in experiment [2] stood at 60.1%. In addition, the GTP binding, percent of control in experiment [3] worked out at 87%. In addition, the GTP binding signal, raw median fluorescence (lower = inhibition) (MCF (arbitrary fluorescence units)) in experiment [5] worked out at 32.8.
For `Cc1cccc(Nc2nc(NCc3ccco3)c3ccccc3n2)c1`, the outcome in experiment [1], in experiment [4] and in experiment [6] was inactive. Further, the fluorescence, percent of control (lower = inhibition) in experiment [2] came out at 39.2%. In experiment [3], this molecule gave a GTP binding, percent of control of 54.7%. Moreover, the GTP binding signal, raw median fluorescence (lower = inhibition) (MCF (arbitrary fluorescence units)) in experiment [5] is 142.
For `COc1ccc(CN2C(=O)/C(=C/c3ccc(-c4ccc(Cl)c(C(=O)O)c4)o3)SC2=S)cc1`, the molecule was classed as inactive in experiment [1], in experiment [4] and in experiment [6]. Further, in experiment [2], the fluorescence, percent of control (lower = inhibition) is 32.2%. For the same molecule, the GTP binding, percent of control in experiment [3] came to 56%. This molecule showed a GTP binding signal, raw median fluorescence (lower = inhibition) (MCF (arbitrary fluorescence units)) in experiment [5] of 142.
Turning to `Cc1ccc(-n2c(=O)cc(N3CCN(C(=O)c4ccco4)CC3)[nH]c2=O)cc1`, the result in experiment [1], in experiment [4] and in experiment [6] was inactive. In experiment [2], the fluorescence, percent of control (lower = inhibition) was 36.6%. In experiment [3], this molecule had a GTP binding, percent of control of 81.3%. Also, the GTP binding signal, raw median fluorescence (lower = inhibition) (MCF (arbitrary fluorescence units)) in experiment [5] turned out to be 286.
In the case of `O=C(CSc1ncccc1C(=O)O)c1ccc2ccccc2c1`, the outcome in experiment [1], in experiment [4] and in experiment [6] was inactive. For the same molecule, in experiment [2], the fluorescence, percent of control (lower = inhibition) came to 48.7%. The same molecule yielded a GTP binding, percent of control in experiment [3] of 66.6%. The molecule further gave a GTP binding signal, raw median fluorescence (lower = inhibition) (MCF (arbitrary fluorescence units)) in experiment [5] of 0.
In the case of `COc1cc(N2CCCC2)c(OC)cc1/C=C(/C#N)c1cccc(Br)c1`, the molecule was classed as inactive in experiment [1], in experiment [4] and in experiment [6]. Moreover, the fluorescence, percent of control (lower = inhibition) in experiment [2] amounted to 103%. Also, in experiment [3], the GTP binding, percent of control was found to be 110%. For the same molecule, in experiment [5], the GTP binding signal, raw median fluorescence (lower = inhibition) (MCF (arbitrary fluorescence units)) was 228.
As for `Cc1nn2c(N)csc2nc1=O`, the molecule was classed as inactive in experiment [1], in experiment [4] and in experiment [6]. Further, the fluorescence, percent of control (lower = inhibition) in experiment [2] worked out at 56.9%. The same molecule gave a GTP binding, percent of control in experiment [3] of 67.8%. The GTP binding signal, raw median fluorescence (lower = inhibition) (MCF (arbitrary fluorescence units)) in experiment [5] was determined as 94.3.
As for `Cc1nn2c(-c3cccc(NC(=O)c4ccco4)c3)nnc2c2ccccc12`, the call in experiment [1], in experiment [4] and in experiment [6] was inactive. In addition, the fluorescence, percent of control (lower = inhibition) in experiment [2] was found to be 37.4%. In experiment [3], this molecule showed a GTP binding, percent of control of 51% [at 33.3 µM]. Further, the GTP binding signal, raw median fluorescence (lower = inhibition) (MCF (arbitrary fluorescence units)) in experiment [5] worked out at 136.
As for `Cc1sc2nc3c(SC(C)C(=O)O)cc(C(=O)c4ccccc4O)cn3c(=O)c2c1C` (stereo not given), the call in experiment [1], in experiment [4] and in experiment [6] was inactive. The fluorescence, percent of control (lower = inhibition) in experiment [2] stood at 29.3%. Also, in experiment [3], the GTP binding, percent of control was 72.1%. Besides, the GTP binding signal, raw median fluorescence (lower = inhibition) (MCF (arbitrary fluorescence units)) in experiment [5] stood at 186.
`COc1cc(/C=N/NC(N)=O)cc([N+](=O)[O-])c1O`: the result in experiment [1], in experiment [4] and in experiment [6] was inactive. Also, the fluorescence, percent of control (lower = inhibition) in experiment [2] stood at 35.1%. For the same molecule, the GTP binding, percent of control in experiment [3] came out at 78.6%. This molecule also had a GTP binding signal, raw median fluorescence (lower = inhibition) (MCF (arbitrary fluorescence units)) in experiment [5] of 175.
